Test results as given in PubChem BioAssay (EPA / NIEHS).
Inconclusive results are not listed. The source made the active and inactive calls. The calls were made as follows, unless noted: active = hit-call score of the fitted dose curve at least 0.9, where 1 is the maximum; inactive = score below 0.9.

What was measured:
DIO2 (gene 1734) = experiment: CCTE_GLTED_hDIO2: CCTE's human Deiodinase 2 (DIO2) Inhibition Assay, Great Lakes Toxicology and Ecology Division (GLTED) Lab (AID 2284050; active = hit-call score of the fitted dose curve at least 0.9, where 1 is the maximum)
Method in brief: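 Cell-free human DIO2 incubated 3 h with chemical; liberated iodide quantified by Sandell-Kolthoff absorbance. Triplicate plates; loss of signal fitted vs DMSO.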

[1] = target: Estrogen receptor (Homo sapiens) (UniProt P03372); experiment: CCTE_Deisenroth_AIME_384WELL_LUC_Active: CCTE's 384-well Estrogen Receptor Transactivation Assay with AIME metabolic competence (ERTA luciferase; metabolism positive), Deisenroth Lab (AID 2284030; active = hit-call score of the fitted dose curve at least 0.9, where 1 is the maximum)
Sequence of Estrogen receptor (Homo sapiens) (P03372 whole entry, looked up): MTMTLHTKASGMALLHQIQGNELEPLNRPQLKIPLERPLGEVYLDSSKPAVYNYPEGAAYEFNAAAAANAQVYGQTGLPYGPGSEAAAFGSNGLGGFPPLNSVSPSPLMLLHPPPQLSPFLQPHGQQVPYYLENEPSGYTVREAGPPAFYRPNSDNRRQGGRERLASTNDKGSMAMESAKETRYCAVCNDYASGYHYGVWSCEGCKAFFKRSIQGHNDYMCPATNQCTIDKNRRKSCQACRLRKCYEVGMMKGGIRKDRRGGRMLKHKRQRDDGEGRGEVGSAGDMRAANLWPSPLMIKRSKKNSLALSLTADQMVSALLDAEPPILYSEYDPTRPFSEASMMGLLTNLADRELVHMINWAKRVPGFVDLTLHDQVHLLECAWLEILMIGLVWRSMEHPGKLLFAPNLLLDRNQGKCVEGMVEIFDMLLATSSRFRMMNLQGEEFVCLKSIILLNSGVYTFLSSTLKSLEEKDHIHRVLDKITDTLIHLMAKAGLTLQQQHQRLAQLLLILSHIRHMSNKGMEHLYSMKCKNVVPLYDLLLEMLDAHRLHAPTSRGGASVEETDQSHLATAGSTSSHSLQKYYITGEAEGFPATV
Method in brief: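 Chemicals (10-point, 0.002-200 uM) were first incubated 2 hours with alginate-immobilized induced male Sprague Dawley rat liver S9. The conditioned medium was then applied to VM7Luc4E2 cells for 24 hours, with ER luciferase induction read by luminescence relative to 17beta-estradiol.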

[2] = target: Estrogen receptor (Homo sapiens) (UniProt P03372); experiment: CCTE_Deisenroth_AIME_384WELL_LUC_Inactive: CCTE's 384-well Estrogen Receptor Transactivation Assay without AIME metabolic competence (ERTA luciferase; metabolism negative), Deisenroth Lab (AID 2284038; active = hit-call score of the fitted dose curve at least 0.9, where 1 is the maximum;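 also: VM7Luc4E2 breast cells given medium preincubated 2 h with S9-free microspheres; hits raise estrogen receptor luciferase signal so potencies reflect agonists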)
Method in brief: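 Metabolism-negative mode: chemicals (10-point, 0.002–200 uM) held 2 h with alginate-water microspheres, then conditioned medium applied to VM7Luc4E2 cells for 24 h. Luciferase induction referenced to 17beta-estradiol.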

[3] = CCTE_Deisenroth_AIME_384WELL_CTox_Inactive: Cytotoxicity Assessment (CTOX) in CCTE's 384-well Estrogen Receptor Transactivation Assay without AIME metabolic competence (metabolism negative), Deisenroth Lab (AID 2284039; active = hit-call score of the fitted dose curve at least 0.9, where 1 is the maximum;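 also: cell viability via live-cell protease substrate cleaved to fluorescent probe; cells exposed 24 h to medium preincubated 2 h with alginate-water beads without S9; loss of fluorescence signal means loss of viability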)
Method in brief: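 Metabolism-negative arm: chemicals (10-point, 0.002 - 200 uM) preincubated 2 h with alginate-water lids, medium moved onto VM7Luc4E2 cells for 24 h. Fluorescent live-cell protease readout; bidirectional curve fit.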

[4] = target: Estrogen receptor (Homo sapiens) (UniProt P03372); experiment: CCTE_Deisenroth_AIME_384WELL_LUC_Shift: CCTE's 384-well Estrogen Receptor Transactivation Assay with AIME metabolic competence data shift (ERTA luciferase; difference in metabolism positive and negative), Deisenroth Lab (AID 2284041);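 also: shift is response with S9 minus without S9 so positive means metabolism raised ER signal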
Method in brief: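 Chemicals (0.002–200 uM, 10 points) pre-incubated 2 h with alginate-encapsulated induced male Sprague Dawley rat liver S9 or S9-free, then medium applied 24 h to VM7Luc4E2 cells; luciferase. Endpoint is per-concentration difference, S9-positive minus negative.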

[5] = CCTE_Shafer_MEA_dev_firing_rate_mean: CCTE's Neural Network Formation Assay for Mean Firing Rate, Shafer Lab (AID 2284031)
Method in brief: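 Primary rat cortical neurons on 48-well MEA plates, exposed from plating day 0 with dosing renewed on DIV 5 and 9. Mean well firing rate over active electrodes, recorded days 5, 7, 9, 12, summarised as trapezoidal AUC.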

[6] = CCTE_Shafer_MEA_dev_active_electrodes_number: CCTE's Neural Network Formation Assay for Number of Active Electrodes, Shafer Lab (AID 2284040; active = hit-call score of the fitted dose curve at least 0.9, where 1 is the maximum)
Method in brief: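 Primary rat cortical neurons on 16-electrode MEA wells, exposed from day 0 through day 12 with compound renewed at DIV 5 and 9 feeds. Active electrodes (mean firing ≥5 spikes/min) counted at DIV 5, 7, 9, 12; trapezoidal AUC across days, loss-of-signal versus DMSO.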

[7] = CCTE_Shafer_MEA_dev_burst_rate: CCTE's Neural Network Formation Assay for Burst Rate, Shafer Lab (AID 2284042)
Method in brief: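 Cells plated, treated day 0; recorded DIV 5, 7, 9, 12; fed and re-treated DIV 5, 9. Endpoint: bursts per recording time, active-electrode well mean, trapezoidal AUC, fitted in decreasing direction against DMSO baseline.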

[8] = CCTE_Shafer_MEA_dev_bursting_electrodes_number: CCTE's Neural Network Formation Assay for Number of Bursting Electrodes, Shafer Lab (AID 2284043; active = hit-call score of the fitted dose curve at least 0.9, where 1 is the maximum)
Method in brief: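 Primary rat cortical neurons plated on 16-electrode MEA wells, exposed from day 0 with compound renewed at DIV 5 and 9. Electrodes bursting ≥1 burst per 2 min counted on days 5, 7, 9 and 12; trapezoidal AUC across days, fitted for loss versus DMSO.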

[9] = CCTE_Shafer_MEA_dev_per_burst_interspike_interval: CCTE's Neural Network Formation Assay for Burst Interspike Interval, Shafer Lab (AID 2284044);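 also: mean spike spacing inside bursts as AUC over recordings on days 5 7 9 12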
Method in brief: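 Primary rat cortical neurons on 48-well MEA plates, exposed from day 0 through day 12, treatment renewed at DIV 5 and 9. Within-burst interspike interval recorded days 5, 7, 9, 12, well-averaged, summarised as AUC; negative fit versus DMSO.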

[10] = CCTE_Shafer_MEA_dev_burst_duration_mean: CCTE's Neural Network Formation Assay for Mean Burst Duration, Shafer Lab (AID 2284045)
Method in brief: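 Primary rat cortical neurons on 48-well 16-electrode MEA plates, exposed from day 0 with renewal at DIV 5 and 9; spontaneous activity recorded on days 5, 7, 9, 12. Well-mean burst duration across bursting electrodes, collapsed as trapezoidal AUC; DMSO baseline.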

[11] = CCTE_Shafer_MEA_dev_interburst_interval_mean: CCTE's Neural Network Formation Assay for Mean Interburst Interval, Shafer Lab (AID 2284046);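 also: well-mean interburst interval of bursting electrodes as AUC over four recording days; curve fitted for decrease in interburst interval relative to DMSO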
Method in brief: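 Developing rat cortical networks on 48-well MEAs receive compound from the day of plating. Burst intervals from each active electrode are averaged per well, and AUC over the recording days is fitted in the negative direction against DMSO.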

[12] = CCTE_Shafer_MEA_dev_network_spike_number: CCTE's Neural Network Formation Assay for Number of Network Spikes, Shafer Lab (AID 2284048)
Method in brief: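 Primary rat cortical neurons on PEI/laminin 48-well MEA plates, dosed from plating day 0 for 12 days, renewed at DIV 5 and 9. Network spike counts recorded DIV 5, 7, 9, 12, collapsed as trapezoidal AUC; DMSO baseline.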

[13] = CCTE_Shafer_MEA_dev_network_spike_peak: CCTE's Neural Network Formation Assay for Mean Number of Electrodes in Network Spike, Shafer Lab (AID 2284049)
Method in brief: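 Network-spike peak electrode count from recordings on days 5, 7, 9 and 12 was combined as trapezoidal area under the curve. Rat cortical cultures were treated continuously from plating, with compound renewed at each feed (DIV 5, 9); fits versus DMSO.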

[14] = CCTE_Shafer_MEA_dev_spike_duration_mean: CCTE's Neural Network Formation Assay for Mean Spike Duration, Shafer Lab (AID 2284051);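 also: mean network spike duration pooled as area under curve over DIV 5 to 12 recordings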
Method in brief: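 Readout is the average length of network spikes, clustered firing across electrodes, summed over DIV 5, 7, 9 and 12 as area under the curve. Neurons from rat cortex developed networks on MEA plates under continuous 12-day exposure.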

Measured: AC50

CCCCCCCc1ccc(O)cc1
active: DIO2 (gene 1734) 136 µM

c1nc[nH]n1
inactive: [1] | [2] | [3] | [4]

O=C(O)C(F)(F)OC(F)(F)C(F)(F)OC(F)(F)C(=O)O
not listed: DIO2 (gene 1734) | [1] | [2] | [3] | [4]
inactive: all other assays above

OCC(F)(F)OC(F)(F)C(F)(F)OC(F)(F)C(F)(F)OC(F)(F)CO
not listed: DIO2 (gene 1734) | [1] | [2] | [3] | [4]
inactive: all other assays above

O=C(O)C(F)(F)OC(F)(F)C(F)(F)OC(F)(F)F
not listed: DIO2 (gene 1734) | [1] | [2] | [3] | [4] | [8]
inactive: all other assays above
